Drawing on ChEMBL document CHEMBL1201862, “PubChem BioAssay data set” (2004), this text covers Potency for 100 molecules.

The campaign covered roughly 400,000 compounds. About 2,100 (0.53%) were called active. About 14% were inconclusive and are not listed. The rule behind the calls is not given here. The sample as a whole holds a higher share of actives than the screen did.

The target in this assay is Ataxin-2 (Homo sapiens) (UniProt Q99700). Description: qHTS for Inhibitors of ATXN expression. It counts as functional.
Chain of Ataxin-2 (Homo sapiens) (Q99700 whole entry): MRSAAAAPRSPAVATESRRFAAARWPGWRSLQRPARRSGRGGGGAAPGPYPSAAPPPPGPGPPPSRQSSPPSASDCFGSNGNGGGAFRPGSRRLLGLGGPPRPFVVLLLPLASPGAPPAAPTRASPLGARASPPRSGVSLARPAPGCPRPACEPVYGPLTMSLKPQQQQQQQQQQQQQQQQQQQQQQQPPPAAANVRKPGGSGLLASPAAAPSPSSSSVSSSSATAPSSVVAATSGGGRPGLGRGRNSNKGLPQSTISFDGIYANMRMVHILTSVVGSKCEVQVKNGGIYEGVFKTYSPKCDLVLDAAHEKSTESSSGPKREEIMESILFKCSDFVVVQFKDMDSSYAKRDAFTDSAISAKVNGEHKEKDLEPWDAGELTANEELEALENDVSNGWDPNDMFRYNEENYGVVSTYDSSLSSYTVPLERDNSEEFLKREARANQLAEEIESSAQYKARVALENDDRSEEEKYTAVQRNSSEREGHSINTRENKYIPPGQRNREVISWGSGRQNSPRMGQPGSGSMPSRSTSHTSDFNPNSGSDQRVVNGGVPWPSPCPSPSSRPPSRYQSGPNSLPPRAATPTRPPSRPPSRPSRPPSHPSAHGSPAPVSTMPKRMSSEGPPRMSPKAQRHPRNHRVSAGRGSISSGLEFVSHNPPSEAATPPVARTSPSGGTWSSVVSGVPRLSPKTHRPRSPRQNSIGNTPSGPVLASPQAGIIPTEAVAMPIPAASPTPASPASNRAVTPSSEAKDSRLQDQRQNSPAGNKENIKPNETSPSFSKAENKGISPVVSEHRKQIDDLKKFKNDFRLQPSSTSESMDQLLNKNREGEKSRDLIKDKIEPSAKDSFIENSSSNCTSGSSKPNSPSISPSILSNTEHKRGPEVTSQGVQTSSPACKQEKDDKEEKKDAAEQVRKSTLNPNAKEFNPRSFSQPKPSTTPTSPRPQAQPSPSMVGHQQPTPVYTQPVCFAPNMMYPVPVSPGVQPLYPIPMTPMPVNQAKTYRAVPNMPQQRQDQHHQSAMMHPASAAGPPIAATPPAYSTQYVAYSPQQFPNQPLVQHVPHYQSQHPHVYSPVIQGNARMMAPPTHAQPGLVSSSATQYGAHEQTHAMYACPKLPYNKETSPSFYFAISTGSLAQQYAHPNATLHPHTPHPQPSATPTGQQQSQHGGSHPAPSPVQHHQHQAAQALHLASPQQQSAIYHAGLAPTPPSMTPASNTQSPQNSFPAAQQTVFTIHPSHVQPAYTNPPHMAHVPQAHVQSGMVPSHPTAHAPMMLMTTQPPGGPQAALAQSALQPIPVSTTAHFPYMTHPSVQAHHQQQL
Regarding `CC(=O)Nc1ccc(N/C=C(\C=O)c2nc3ccccc3o2)cc1`, the Potency result was “inactive”. Consider `Cc1cccc(-n2c(=O)c(C#N)cc3c(=O)n4ccccc4nc32)c1`, for which the Potency entry is “inactive”. As to `COc1ccc2nc(C)cc(N/N=C/c3ccccc3)c2c1`, the Potency was 31.6 µM (active). Next, `CCOC(=O)N(C)c1c(CC)nc2c(OCc3ccc(Cl)cc3)cccn12`: 20 µM (active); `O=C(NNC(=O)c1ccc(Cl)cc1Cl)c1cnccn1`: “inactive”. For `Cc1ccc2[nH]c3c(c2c1)SC(C)(C)CC3=O`, the Potency result is “inactive”.

With `S=C(NN=C(c1ccccc1)c1ccccn1)N(Cc1ccccn1)Cc1ccccn1`, the Potency is 15.8 µM (active). In the case of `CCOC(=O)c1cc2c(=O)n3ccccc3nc2n(C)/c1=N\C(=O)c1c(-c2c(F)cccc2Cl)noc1C`, the Potency result is “inactive”. In the case of `COCC(=O)N1CCC(n2nccc2NC(=O)CCOc2ccccc2)CC1`, the Potency entry is “inactive”.

On to `COC(=O)c1c(C)nc2nonc2c1N`, for which the Potency result was “inactive”. On to `COCCCn1/c(=N/C(=O)c2ccccc2)c(C#N)cc2c(=O)n3cccc(C)c3nc21`, for which the Potency entry is “inactive”. As to `COc1cc(CN2CCCC(CO)(Cc3cccc(Cl)c3)C2)cc(OC)c1O` (stereo not given), the Potency result is “inactive”. Take `CCn1c(SCc2ccc(F)cc2)nc2c(c1=O)SCC2`: the Potency entry was “inactive”. Turning to `Nc1nnnn1/N=C/c1ccccc1O`, the Potency result was “inactive”.

With `CCCCCCSc1cc(-c2nc3cnccn3c2NCCCC)ccc1OC`, the Potency result is “inactive”. Consider `O=C1S/C(=C\c2ccc(O)c([N+](=O)[O-])c2)C(=O)N1c1ccccc1Cl`, for which the Potency is 33.6 µM (active). As to `COCc1cc(C)nc2sc(C(=O)Nc3ccccc3F)c(N)c12`, the Potency entry was “inactive”. As to `C(=Cc1cnc2ccccc2n1)c1ccc2c(c1)OCO2`, the Potency entry is “inactive”. `O=C(CSc1nnc(NC(=O)C2CC2)s1)NCc1cccs1`: the Potency entry was “inactive”.

In the case of `C=CCSc1nnc(C)c(/C=C/Nc2ccc(Cl)cc2)n1`, the Potency entry is “inactive”. As to `COc1cccc2c(=O)c3c(cnn3C)n(C)c12`, the Potency result was “inactive”. On to `COc1ccccc1Nc1nc(Cl)c(C=O)s1`, for which the Potency entry is “inactive”. As for `CCOc1ncccc1C(=O)Nc1nc(C(C)(C)C)cs1`, the Potency was 39.8 µM (active). On to `O=C(Nc1nc2ccc([N+](=O)[O-])cc2s1)c1ccc(S(=O)(=O)N2CCCc3ccccc32)cc1`, for which the Potency result was “inactive”.

For `O=C(NN/C=C1\C(=O)N(c2ccccc2Cl)C(=O)c2ccccc21)c1cccnc1`, the Potency result was “inactive”. `CCOC(=O)Cc1c(C)nc2c(-c3ccc(Cl)cc3)c(C)nn2c1C`: the Potency result is “inactive”. Next, `NC(=O)C1CCN(CC(=O)Nc2ccccc2Sc2ccc(Cl)cc2)CC1`: “inactive”; `COc1cc(CNCCN2CCOCC2)ccc1OCc1ccc(Cl)cc1Cl`: 25.1 µM (active). Regarding `CCCCCCc1cc2cc(-c3nnc(-c4ccccc4)o3)c(=O)oc2cc1O`, the Potency entry was “inactive”. Regarding `COc1cc(/C=C2\C(=N)N3N=C(CC(=O)N4CCOCC4)SC3=NC2=O)cc(OC)c1O`, the Potency entry was “inactive”. Consider `CCCOc1ccc(C2c3c(-c4ccccc4O)n[nH]c3C(=O)N2Cc2cccnc2)cc1` (stereo not given), for which the Potency was 35.5 µM (active). Consider `CCOc1ccc(CN2CCCC(N3CCN(c4ccc(OC)cc4)CC3)C2)cc1` (stereo not given), for which the Potency entry is “inactive”. Next, `CC(=O)c1ccc(/C=C/c2nc3ccccc3n2C)o1`: “inactive”. Turning to `CCc1cc(=O)oc2c(C)c3c(cc12)CN(CCc1ccccc1OC)CO3`, the Potency result is “inactive”. Consider `COc1ccc(C(=O)c2sc(Nc3ccccc3)nc2N)cc1OC`, for which the Potency result is “inactive”.

Turning to `O=C1CCCC(O)=C1Sc1cc(Cl)c(Cl)cc1Cl`, the Potency entry is “inactive”. As to `CCn1c([N+](=O)[O-])nc2c1c(=O)[nH]c(=O)n2C`, the Potency is 22.4 µM (active). `NC(=S)c1cc2ccc(O)cc2oc1=O`: the Potency result was “inactive”.

For the molecule `Cc1cccn2c(=O)c3cc(C(=O)NC4CCCC4)c(=N)n(CC4CCCO4)c3nc12` (stereo not given), the Potency result is “inactive”. For `Nc1cccc2c1C(=O)N(c1ccccc1)C2=O`, the Potency result is “inactive”. Turning to `CCCn1nc(NC(=O)CC(C)C)c2cc3cccc(C)c3nc21`, the Potency entry is “inactive”. As to `CCO/C(O)=C1\C(C)=Nc2sc(C(=O)c3ccc(C)cc3)c(N)c2C1c1ccc(C(=O)OC)cc1` (stereo not given), the Potency result is “inactive”. With `Cc1ccc2[nH]c(-c3ccc(SCC(=O)Nc4nnc(C)s4)nc3)nc2c1`, the Potency is 23.8 µM (active).

Consider `O=C(COC(=O)c1cc(S(=O)(=O)N2CCCCC2)ccc1N1CCOCC1)c1ccccc1Cl`, for which the Potency entry was “inactive”. The entry for `Cn1c(N)c(C(=O)COC(=O)CC(NC(=O)c2ccccc2Cl)c2ccccc2)c(=O)n(C)c1=O` (stereo not given) is “inactive”; for `Fc1ccc(-[n+]2nc(Nc3ccccc3)sc2-c2c(Cl)cccc2Cl)cc1` it is 20 µM (active); for `COc1ccc(Cn2c(=O)[nH]c3cc(C(=O)NCCCN4CCCC4)ccc3c2=O)cc1` it is “inactive”. Next, `COc1cccc(-c2cc(C(F)(F)F)c(C#N)c(O)n2)c1`: “inactive”. Turning to `COc1cc(CCNC2=CC(=O)c3ncccc3C2=O)ccc1O`, the Potency was 16.8 µM (active).

`N#CCc1nc(C(c2ccccc2)c2ccccc2)no1`: the Potency entry was “inactive”. In the case of `CC(=O)N1CCN(Cc2nc(O)c3c(-c4ccccc4)csc3n2)CC1`, the Potency entry was “inactive”.

Consider `COc1cc(/C=C(\C#N)c2nc3cc(C)ccc3[nH]2)ccc1OCc1ccc(C)cc1`, for which the Potency result is “inactive”. Regarding `N#Cc1c(-c2ccccc2F)cc(C2CC2)nc1SCC(=O)c1cccs1`, the Potency entry was “inactive”. As for `COC(=O)Cn1c2ccccc2c2nc3ccccc3nc21`, the Potency result was “inactive”.

Take `Cc1c(C#N)c(NC(=O)CCl)n(Cc2cccs2)c1C`: the Potency was 11.2 µM (active).

As to `CCc1cc2cc(C)ccc2nc1SCC(=O)NC1CCCC1`, the Potency entry is “inactive”. On to `CN1/C(=C/C(=O)c2nc(S(C)(=O)=O)ncc2Cl)C(C)(C)c2ccccc21`, for which the Potency was 31.6 µM (active). As to `Cc1ccc2nc(-c3ccc(NS(=O)(=O)c4ccc(F)cc4)cc3)sc2c1`, the Potency result was “inactive”. Turning to `CCOC(=O)c1nnn(-c2ccc([N+](=O)[O-])cc2)c1C`, the Potency entry is “inactive”.

Consider `Cn1c(Cl)cnc1C1CC(=O)c2cc(Cl)ccc2O1` (stereo not given), for which the Potency was 39.8 µM (active). Regarding `N=C1c2c(cc(O)n3c2nc2ccccc23)CN1CCN1CCOCC1`, the Potency entry was “inactive”.

`CCN(CC)CCNC(=O)c1[nH]c2ccccc2c1Sc1ccc(Cl)cc1`: the Potency was 28.2 µM (active). Turning to `CCCCN1C(C(=O)Nc2cc(C)on2)=C(O)c2ccccc2S1(=O)=O`, the Potency result is “inactive”. The entry for `CCCCNc1c(-c2ccc(OC)c(SC3CCCCC3)c2)nc2cnccn12` is “inactive”. Consider `Cc1c(CCC(=O)O)c(=O)oc2c(C)c3occ(-c4ccc(Br)cc4)c3cc12`, for which the Potency result was “inactive”. `COC(=O)c1cscc1S(=O)(=O)Cc1ccccc1`: the Potency entry is “inactive”. On to `COC(=O)c1cc(CN2CCN(c3ccccc3)CC2)ccc1O`, for which the Potency result is “inactive”. With `CCOC(=O)CSC1=N/C(=C/c2ccc(-n3cncn3)cc2)C(=O)N1C(C)=O`, the Potency result is “inactive”.

As to `Clc1ccc(-c2noc(/C=C/c3ccccc3)n2)cc1`, the Potency result was “inactive”. In the case of `O=C(c1cccc(Cl)c1)N(Cc1ccco1)C1CCS(=O)(=O)C1` (stereo not given), the Potency result was “inactive”. Regarding `O=C(CCSc1ccc(Br)cc1)c1ccc(O)cc1`, the Potency is 39.8 µM (active).

In the case of `CCCCc1c(Cc2ccccc2)ncn1CCc1ccccc1OC`, the Potency was 15.8 µM (active). The entry for `CCOc1ncccc1C(=O)NC(C)CCc1ccccc1` (stereo not given) is “inactive”; for `CC(C)c1ccc(O)c(C(=O)c2cnn(-c3ccccc3)c2)c1` it is “inactive”; for `COc1ccc(-c2ccc(CN3C(C)C(=O)N(Cc4cn(CCC5OCCO5)nn4)CCS3(=O)=O)cc2)cc1` (stereo not given) it is 35.5 µM (active). The entry for `O=C(Cc1csc(Nc2nc(S)nc3ccccc23)n1)NCCCN1CCN(c2cccc(Cl)c2)CC1` is “inactive”; for `Cn1c(-c2ccc(C#N)cc2)c(C#Cc2ccccc2)c2ccccc21` it is “inactive”. `Cc1ccc(NC(=S)N(CCCN2CCCC2)Cc2cccn2Cc2ccc(Cl)cc2)cc1`: the Potency was 39.8 µM (active). For the molecule `CCOC(=O)C1=C(C)N=c2sc(=Cc3ccc(OCC(=O)O)cc3)c(=O)n2C1c1ccc(SC)cc1` (stereo not given), the Potency entry was “inactive”.

With `Cc1cc(/C=C2/C(=N)N3C(c4ccccc4)=CSC3=NC2=O)c(C)n1-c1ccccc1`, the Potency entry is “inactive”. For `CC1=CC(C)(C)Nc2ccc(OC(=O)CN3C(=O)c4ccccc4C3=O)cc21`, the Potency was 25.1 µM (active). With `COc1cc([C@@H]2c3cc4c(cc3[C@@H](O)[C@H]3COC(=O)[C@H]23)OCO4)cc(OC)c1O[Si](C)(C)C(C)(C)C`, the Potency was 39.8 µM (active). As to `O=C(NCc1ccc2c(c1)OCO2)c1nc(Cn2ccc([N+](=O)[O-])n2)no1`, the Potency result was “inactive”. As for `COc1ccc(C(=O)C2CCCN(C(=O)c3csc(SC)n3)C2)cc1F` (stereo not given), the Potency entry is “inactive”. On to `COCCCn1c(=N)c(C(=O)NCC2CCCO2)cc2c(=O)n3cccc(C)c3nc21` (stereo not given), for which the Potency entry was “inactive”.

On to `O=C(COc1ccc(Br)cc1)N1CCc2ccccc21`, for which the Potency entry was “inactive”. With `CC(C)C[C@H](NC(=O)c1[nH]cnc1C(=O)N[C@@H](C)c1ccccc1)C(=O)OCc1ccccc1`, the Potency was 35.5 µM (active). Consider `Cc1nn(-c2ccccc2)c(C)c1C(=O)Oc1ccccc1`, for which the Potency result was “inactive”. As to `Cc1cc(C)n(-c2nnc(Cl)c3ccccc23)n1`, the Potency was 39.8 µM (active).

Turning to `Cc1ccc(O)c(NN=C2C(=O)CC(C)(C)CC2=O)c1`, the Potency was 20 µM (active). As for `CCOC(=O)C1(Cc2cccc(Cl)c2)CCCN(C(=O)CCSC)C1` (stereo not given), the Potency result was “inactive”. In the case of `COc1cccc(CN2CCNC(=O)C2CC(=O)NC2CCOCC2)c1OC` (stereo not given), the Potency entry is “inactive”. For the molecule `CCOc1ccc2nc(N3C(=O)CNC3=S)sc2c1`, the Potency is 39.8 µM (active). `CCc1c(C)c2cc(Cl)c(O)c(CN(C)C)c2oc1=O`: the Potency result was “inactive”. `O=C(Oc1ccc2c(-c3ccccc3)cc(=O)oc2c1)c1cccs1`: the Potency entry is “inactive”. Turning to `CCN=C(S)N(CCc1c(C)[nH]c2ccc(C)cc12)Cc1cccnc1`, the Potency result was “inactive”. Next, `COC1=C(c2ccccc2)C(=O)c2ccccc2C1=O`: “inactive”; `COc1ccc2c(c1)C(=NNc1ccc(C(=O)O)cc1)c1cc(OC)ccc1-2`: 22.4 µM (active); `C[C@H]1CN([C@@H](C)CO)C(=O)Cc2cc(NC(=O)C3CC3)ccc2O[C@H]1CN(C)Cc1ccc(Oc2ccccc2)cc1`: 25.1 µM (active).

Consider `COc1ccc(C2CC(c3cccs3)=NN2c2ccc(C=O)cc2)cc1` (stereo not given), for which the Potency entry is “inactive”.
